From PubChem BioAssay (NCI)
Compounds without any hit were thinned out: in the full panel of roughly 83,000, 20% have a hit.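 A percent growth of 40 corresponds to 60% growth inhibition; 0 means no net growth; -100 means all cells died. Active threshold: below 10.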 Unmarked numbers belong to inactive results. Calls of active or inactive are those of the source.

Key:
Assay in all cases: NCI-60 one-dose screen, 48 h (100 = growth as untreated, 0 = no growth, -100 = all killed)
786-0 renal = details: 10 µM unless noted
DU-145 prostate = details: 10 µM unless noted
MDA-MB-231 breast = details: 10 µM unless noted
SF-268 CNS = details: 10 µM unless noted
SF-539 CNS = details: 10 µM unless noted
UACC-257 melanoma = details: 10 µM unless noted
HCT-15 colon = details: 10 µM
SNB-19 CNS = details: 10 µM unless noted
PC-3 prostate = details: 10 µM unless noted
UACC-62 melanoma = details: 10 µM unless noted
LOX IMVI melanoma = details: 10 µM unless noted
SK-MEL-28 melanoma = details: 10 µM unless noted
SN12C renal = details: 10 µM unless noted
MOLT-4 leukemia = details: 10 µM
OVCAR-8 ovarian = details: 10 µM unless noted
OVCAR-3 ovarian = details: 10 µM unless noted
MDA-MB-435 melanoma = details: 10 µM unless noted
SW-620 colon = details: 10 µM unless noted
MCF7 breast = details: 10 µM unless noted
KM12 colon = details: 10 µM unless noted

## O=C(O)C1(Br)CC12c1ccccc1-c1ccccc12 (configuration not stated)
786-0 renal
  growth: 101%
DU-145 prostate
  growth: 111%
MDA-MB-231 breast
  growth: 115%
SF-268 CNS
  growth: 100%
SF-539 CNS
  growth: 103%
UACC-257 melanoma
  growth: 94.8%
HCT-15 colon
  growth: 101%
SNB-19 CNS
  growth: 104%
PC-3 prostate
  growth: 100%
UACC-62 melanoma
  growth: 103%
LOX IMVI melanoma
  growth: 96.1%
SK-MEL-28 melanoma
  growth: 114%
SN12C renal
  growth: 107%
MOLT-4 leukemia
  growth: 86%
OVCAR-8 ovarian
  growth: 99.6%
OVCAR-3 ovarian
  growth: 103%
MDA-MB-435 melanoma
  growth: 108%
SW-620 colon
  growth: 111%
MCF7 breast
  growth: 93.4%
KM12 colon
  growth: 99.7%

## COC[CH2][Hg][C]#[C][Hg][CH2]COC
786-0 renal
  growth: 41.7%
DU-145 prostate
  growth: 87.6%
SF-268 CNS
  growth: 93.7%
SF-539 CNS
  growth: 90.7%
UACC-257 melanoma
  growth: 105%
HCT-15 colon
  growth: 97.1%
SNB-19 CNS
  growth: 108%
PC-3 prostate
  growth: 94.7%
UACC-62 melanoma
  growth: 106%
LOX IMVI melanoma
  growth: 17.5%
SK-MEL-28 melanoma
  growth: 90.1%
SN12C renal
  growth: 96%
MOLT-4 leukemia
  growth: 79.8%
OVCAR-3 ovarian
  growth: 113%
MDA-MB-435 melanoma
  growth: 43%
SW-620 colon
  growth: 108%
MCF7 breast
  growth: 55.3%
KM12 colon
  growth: 85.5%

## Cc1nnc([S-])s1.[Au+].c1ccc([PH+](c2ccccc2)c2ccccc2)cc1
786-0 renal
  growth: -29.7% (active)
DU-145 prostate
  growth: 18.6%
MDA-MB-231 breast
  growth: 4.44% (active)
SF-268 CNS
  growth: 7.17% (active)
SF-539 CNS
  growth: -22.9% (active)
UACC-257 melanoma
  growth: -12.4% (active)
HCT-15 colon
  growth: -76% (active)
SNB-19 CNS
  growth: 19.2%
PC-3 prostate
  growth: 15.4%
UACC-62 melanoma
  growth: -31% (active)
LOX IMVI melanoma
  growth: -60.6% (active)
SK-MEL-28 melanoma
  growth: -55.7% (active)
SN12C renal
  growth: 6.71% (active)
MOLT-4 leukemia
  growth: -9.08% (active)
OVCAR-8 ovarian
  growth: 15.9%
OVCAR-3 ovarian
  growth: -96.3% (active)
MDA-MB-435 melanoma
  growth: 5.65% (active)
SW-620 colon
  growth: -70.6% (active)
MCF7 breast
  growth: -64.1% (active)
KM12 colon
  growth: 49.1%

## NC(Cc1ccc2c(c1)OCO2)c1ccc2c(c1)OCO2 (configuration not stated)
786-0 renal
  growth: 98.5%
DU-145 prostate
  growth: 116%
MDA-MB-231 breast
  growth: 107%
SF-268 CNS
  growth: 103%
SF-539 CNS
  growth: 114%
UACC-257 melanoma
  growth: 103%
HCT-15 colon
  growth: 115%
SNB-19 CNS
  growth: 93.6%
PC-3 prostate
  growth: 93.4%
UACC-62 melanoma
  growth: 92.6%
LOX IMVI melanoma
  growth: 99.8%
SK-MEL-28 melanoma
  growth: 101%
SN12C renal
  growth: 94%
MOLT-4 leukemia
  growth: 107%
OVCAR-8 ovarian
  growth: 102%
OVCAR-3 ovarian
  growth: 120%
SW-620 colon
  growth: 101%
MCF7 breast
  growth: 89.2%
KM12 colon
  growth: 109%

## C[C@]12CCc3sc(-c4ccc(Cl)cc4)nc3C1=CC[C@@H]1[C@@H]2CC[C@]2(C)C(=O)CC[C@@H]12
786-0 renal
  growth: 53.4%
DU-145 prostate
  growth: 43.6%
MDA-MB-231 breast
  growth: 64.3%
SF-268 CNS
  growth: 64.4%
SF-539 CNS
  growth: 29.6%
UACC-257 melanoma
  growth: 99%
HCT-15 colon
  growth: 34.6%
SNB-19 CNS
  growth: 56.2%
PC-3 prostate
  growth: 50%
UACC-62 melanoma
  growth: 51.1%
LOX IMVI melanoma
  growth: 55.1%
SK-MEL-28 melanoma
  growth: 63.1%
SN12C renal
  growth: 65.9%
MOLT-4 leukemia
  growth: 8.47% (active)
OVCAR-8 ovarian
  growth: 80.4%
OVCAR-3 ovarian
  growth: 27.2%
MDA-MB-435 melanoma
  growth: 75.7%
SW-620 colon
  growth: 22.9%
MCF7 breast
  growth: 24.4%
KM12 colon
  growth: 66.8%

## Oc1c(Br)cc(Br)cc1Br.[Cu+2]
786-0 renal
  growth: 115%
DU-145 prostate
  growth: 108%
MDA-MB-231 breast
  growth: 111%
SF-268 CNS
  growth: 105%
SF-539 CNS
  growth: 107%
UACC-257 melanoma
  growth: 101%
HCT-15 colon
  growth: 108%
SNB-19 CNS
  growth: 118%
PC-3 prostate
  growth: 103%
UACC-62 melanoma
  growth: 109%
LOX IMVI melanoma
  growth: 89%
SK-MEL-28 melanoma
  growth: 101%
SN12C renal
  growth: 110%
MOLT-4 leukemia
  growth: 92.1%
OVCAR-8 ovarian
  growth: 103%
OVCAR-3 ovarian
  growth: 109%
MDA-MB-435 melanoma
  growth: 105%
SW-620 colon
  growth: 99.2%
MCF7 breast
  growth: 101%
KM12 colon
  growth: 98.1%

## CCCCOC(=O)c1ccccc1C(=O)O.CCCCOC(=O)c1ccccc1C(=O)O.[Cu+2]
786-0 renal
  growth: 106%
DU-145 prostate
  growth: 113%
MDA-MB-231 breast
  growth: 124%
SF-268 CNS
  growth: 120%
SF-539 CNS
  growth: 111%
UACC-257 melanoma
  growth: 110%
HCT-15 colon
  growth: 112%
SNB-19 CNS
  growth: 131%
PC-3 prostate
  growth: 111%
UACC-62 melanoma
  growth: 111%
LOX IMVI melanoma
  growth: 89.4%
SK-MEL-28 melanoma
  growth: 111%
SN12C renal
  growth: 113%
MOLT-4 leukemia
  growth: 96.8%
OVCAR-8 ovarian
  growth: 108%
OVCAR-3 ovarian
  growth: 110%
MDA-MB-435 melanoma
  growth: 105%
SW-620 colon
  growth: 98.8%
MCF7 breast
  growth: 98.3%
KM12 colon
  growth: 105%

## CC(=O)O[C@@H]1C2=C(C)C3(CC3)[C@@](C)(O)C(=O)C2=C[C@@]1(C)CO
786-0 renal
  growth: 0.386% (active)
DU-145 prostate
  growth: 5.53% (active)
MDA-MB-231 breast
  growth: -2.64% (active)
SF-268 CNS
  growth: 6.35% (active)
SF-539 CNS
  growth: -33.1% (active)
UACC-257 melanoma
  growth: -34.7% (active)
HCT-15 colon
  growth: 0.741% (active)
SNB-19 CNS
  growth: 7.37% (active)
PC-3 prostate
  growth: 6.46% (active)
UACC-62 melanoma
  growth: -69.8% (active)
LOX IMVI melanoma
  growth: -25.2% (active)
SK-MEL-28 melanoma
  growth: -28.8% (active)
SN12C renal
  growth: 12.4%
MOLT-4 leukemia
  growth: 5.2% (active)
OVCAR-8 ovarian
  growth: 7.82% (active)
OVCAR-3 ovarian
  growth: -9.99% (active)
MDA-MB-435 melanoma
  growth: -85% (active)
SW-620 colon
  growth: 4.27% (active)
MCF7 breast
  growth: 1.42% (active)
KM12 colon
  growth: 0.46% (active)
